# TRPV1 ag: human TRPV1 agonism. Q8NER1. TRPV1-expressing cells, Fluo-8 calcium influx, agonist mode. activation, % at 8.33 µM. 320,000 compounds, 0.19% hits; in the data active = activation above about 80%; inconclusive = between about 30% and that limit; also: 0% is about no effect
# Target sequence (Q8NER1 whole entry, looked up): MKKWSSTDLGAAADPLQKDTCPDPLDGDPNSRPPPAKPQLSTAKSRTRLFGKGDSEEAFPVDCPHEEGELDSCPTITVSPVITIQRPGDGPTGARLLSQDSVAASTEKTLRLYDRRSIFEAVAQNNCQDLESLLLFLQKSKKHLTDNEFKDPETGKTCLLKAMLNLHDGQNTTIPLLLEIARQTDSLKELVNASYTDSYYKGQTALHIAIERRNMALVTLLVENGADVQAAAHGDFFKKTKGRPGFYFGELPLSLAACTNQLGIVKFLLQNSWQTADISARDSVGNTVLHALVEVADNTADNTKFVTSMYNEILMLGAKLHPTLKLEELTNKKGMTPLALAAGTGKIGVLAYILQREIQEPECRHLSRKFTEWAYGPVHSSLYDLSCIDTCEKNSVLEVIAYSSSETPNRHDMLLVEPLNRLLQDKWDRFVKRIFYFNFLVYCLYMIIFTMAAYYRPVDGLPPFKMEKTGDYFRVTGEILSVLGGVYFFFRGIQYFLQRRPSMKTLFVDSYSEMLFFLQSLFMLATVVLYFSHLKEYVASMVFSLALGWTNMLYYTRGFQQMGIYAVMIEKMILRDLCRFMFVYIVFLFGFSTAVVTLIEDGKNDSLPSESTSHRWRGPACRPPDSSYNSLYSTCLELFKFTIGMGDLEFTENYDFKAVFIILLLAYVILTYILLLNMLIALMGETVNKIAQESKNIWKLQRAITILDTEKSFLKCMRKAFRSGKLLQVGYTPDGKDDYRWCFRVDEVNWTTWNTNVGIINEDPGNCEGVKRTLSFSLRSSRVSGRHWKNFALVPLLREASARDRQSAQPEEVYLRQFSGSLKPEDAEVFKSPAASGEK
#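 Cells expressing TRPV1 were dye-loaded with Fluo-8 and read kinetically: 10 s baseline, 3 min after compound (agonist portion), then 2 min after EC20 capsaicin (allosteric enhancer portion). Calcium-bound dye fluorescence at 480/520 nm.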
# VP16 counter: Gal4-VP16 reporter inhibition counter-screen; Drosophila S2 Gal4-VP16 UAS-luciferase, luminescence, 20 h; 310,000 compounds, 3.5% hits; Potency, µM (series often up to 53.6 µM), inactives show at the top dose activity, negative = inhibition, actives largely listed as inhibitors;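 also: Gal4-VP16 expression switched on by copper sulfate through the metallothionein promoter; potency is read from the fitted curve at half-maximal effect; % is scaled to controls: 0 for no effect and ±100 for the full control effect; nearly all actives have a fitted effect of over 50% in size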
# RORgamma inh: ROR gamma (mouse) transcription inhibition; Drosophila S2 Gal4-RORgamma UAS-luciferase reporter, 20 h; Potency, µM (top dose mostly 53.6 µM), for inactives: at the highest dose activity change, negative = inhibition, most hits filed as inhibitors; 310,000 compounds, 5.4% hits; also: potency is read from the fitted curve at half-maximal effect; % is scaled to controls: 0 for no effect and ±100 for the full control effect; nearly all actives have a fitted effect of over 60% in size
#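 Read-out: Photinus luciferase luminescence; inhibitors lower reporter signal. Insect Schneider cells with Gal4-ROR gamma fusion under metallothionein promoter, UAS reporter; 700 uM final copper sulfate induction, 20 hr, ambient temperature.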
# uPA generation: inhibitors of cell surface uPA generation. Potency, µM (titrated, usually from 38.3 µM), without a hit: at the top dose activity change, negative = inhibition, most hits filed as inhibitors. cell surface uPA generation assay, qHTS. 330,000 compounds, 0.31% hits; active = well fitted inhibition curve with a large enough effect; inconclusive = small, poorly fitted or top-dose-only effect; inactive = no such curve, though single readings can be large or run the other way; tested in mouse RAW 264.7 cells; also: potency is read from the fitted curve at half-maximal effect; % is scaled to controls: 0 for no effect and ±100 for the full control effect; nearly all actives have a fitted effect of over 55% in size
# TRPV1 PAM: potentiators of human vanilloid receptor 1 (TRPV1); Q8NER1; TRPV1-expressing cells, Fluo-8 calcium influx, capsaicin EC20 potentiation; potentiation, % at 8.33 µM; 320,000 compounds, 0.02% hits; in the data active = potentiation above about 80%; inconclusive = between about 30% and that limit; also: 0% is about no effect
#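 Fluo-8 calcium influx in TRPV1-expressing cells, kinetic read (ex 480/em 520 nm). Compound added and read 3 min for agonist activity, followed by capsaicin at EC20 final and 2 min further read for enhancement.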
# Active calls of the source: *; ? = inconclusive; · = no result given; [ ] = remark or other dose. Only some compounds are listed: those with a hit (about 5.8% of all), similar ones and a draw of the others. Unless noted, calls follow the shape of the dose curve; as a rule, active = well fitted curve in the direction sought with a large enough effect; inconclusive = small, poorly fitted or top-dose-only effect, or another doubt; inactive = no such curve, though single readings can be large; an effect the other way counts as inactive or inconclusive.
SMILES,TRPV1 ag,VP16 counter,RORgamma inh,uPA generation,TRPV1 PAM
CC1CCN(c2ccccc2NC(=S)NC(=O)c2ccc(-c3cccc([N+](=O)[O-])c3)o2)CC1,0,-3%,1µM*,3%,-1
CC1(C)C(O)=C(c2nc3ccccc3[nH]2)C(=N)N1c1ccccc1,26,11µM*,1.8µM*,·,-21
O=C(c1ccccc1[N+](=O)[O-])N1CCC(Cc2ccccc2)CC1,0,-5%,4%,·,-2
COc1ccc(/C=N/OC/C(O)=C(\C#N)c2nc3ccccc3[nH]2)cc1,3,?,11µM*,0%,-15
CCc1nnc(NC(=O)CSc2nnc(-c3ccco3)n2C)s1,-1,-5%,3%,·,-2
Cc1ccnc(N/N=C/c2ccccc2)n1,-5,?,?,-11%,-18
C/C(=N\NC(=S)NC1CCCCC1)c1c(F)cccc1F,?,2.8µM*,0.63µM*,-4%,-14
COc1ccc(N=[N+]([O-])c2ccc(OC)cc2)cc1,·,?,8.9µM*,-7%,·
O=c1c2c([N+](=O)[O-])cc([N+](=O)[O-])cc2sn1Cc1ccccc1,5,4.5µM*,7.1µM*,2%,5
CC(C)Cc1cc(C(C)(C)C)ccc1OC(=S)N(C)C,19,1%,13µM*,-7%,-22
O=C1C2C3C=CC(CNS(=O)(=O)c4ccccc4)(O3)C2C(=O)N1c1ccc(Cl)cc1 (stereo unspecified),1,?,-106%,-8%,0
Oc1ccc(N=Nc2c(O)ccc3ccccc23)cc1,30,13µM*,?,-26%,-20
O=c1cc(Br)c(O)c(Br)cc1Br,·,·,·,5%,·
Cc1cccc(C(=O)NNC(=O)C(=O)NC(C)(C)C)c1,0,-2%,13µM*,0%,11
COc1ccc(CC(=O)NCCCc2ccccc2)cc1OC,105*,-4%,27%,2%,-22
Cc1ccc(C(=O)O/N=C(\N)c2ccccc2)c(Cl)c1,8,8.9µM*,4.5µM*,-7%,-5
COc1ccc(N2CSC3=C(C#N)C(c4cc(OC)c(OC)cc4OC)CC(=O)N3C2)c(OC)c1 (stereo unspecified),0,4%,13µM*,-29%,4
Cc1nn(-c2ccccc2)c2sc(-c3n[nH]c(=S)o3)cc12,-10,-10%[0.365 µM],2.8µM*,-2%,20
Cc1[nH]n(-c2ccccc2)c(=O)c1C=Nc1ccc(S(N)(=O)=O)cc1,1,-3%,1%,-1%,-15
Cc1ccccc1OCC(=O)N/N=C/c1cc2ccccc2nc1Cl,0,-8%,38%,-6%,7
COc1ccc(/C(C)=N/NC(=O)c2cc(-c3cccnc3)nc3ccccc23)cc1,3,-17%,-11%,-3%,?
S=c1[nH]nc(-c2ccncc2)n1/N=C/c1cccc(Cl)c1,0,-23%,4.5µM*,-14%,8
Cc1ccc(C)c(S(=O)(=O)N2CCN(C(=O)C(C)Sc3ccccc3)CC2)c1 (stereo unspecified),1,-1%,-1%,?,0
COc1ccc(-c2nnc(NC(=O)c3ccc([N+](=O)[O-])o3)o2)c(OC)c1,-4,6.3µM*,7.1µM*,1%,6
C/C=C(\C=C\[C@@H](C)C/C=C/CC/C=C/C=C\C[C@@H](OC)/C(C)=C\C=C(C)C)CC(=O)O,·,-2%,-2%,·,·
SMILES,TRPV1 ag,VP16 counter,RORgamma inh,uPA generation,TRPV1 PAM
CC(=O)c1c(C)[nH]c(C(=O)CSc2nc3ccccc3n2C)c1C,3,?,17%,-6%,2
CCOC(=O)CSC1=C(C#N)C(c2ccc(OC)cc2)C2=C(CC(C)(C)CC2=O)N1 (stereo unspecified),-1,20µM*,?,-6%,-4
COc1ccc(CNC(=S)Nc2cccc(F)c2)cc1,88*,6.3µM*,10µM*,4%,-7
O=C(Nc1nccs1)c1ccccn1,0,13µM*,2.5µM*,-11%,-3
O=C1NC[C@H](c2ccccc2)N(CCc2cc(C(F)(F)F)cc(C(F)(F)F)c2)C1=O,0,-10%,20%,-4%,-6
CCCn1nnc(NC(=S)NC(=O)c2ccccc2OC)n1,·,·,·,3%,·
O=C(Nc1nccs1)c1cc2c(s1)-c1ccccc1OC2,0,4.5µM*,5µM*,?,-8
CCCc1nnc(NC(=O)C23CC4CC(CC(C4)C2)C3)s1,3,9%,-26%,-5%,-9
COC(=O)CC[C@@H](C)[C@H]1CC[C@H]2[C@@H]3CC[C@@H]4C[C@H](O)CC[C@]4(C)[C@H]3C[C@H](O)[C@]12C,·,-11%,16%,·,·
COc1cc(-c2noc(C)c2-c2ccc3[nH]ccc3c2)cc(OC)c1OC,-1,12%,?,0.56µM*,9
O=C(Cc1ccc(F)cc1)N/N=C/c1ccccn1,-3,11%,-32%,-8%,9
CC1CCN(C(=O)C(=O)c2cn(CC(=O)N3CCCC3)c3ccccc23)CC1,-2,-2%,-8%,-1%,-3
CCCc1nnc(NC(=O)CCC(=O)N2CCCCCC2)s1,-2,5%,26%,2%,2
NNC(=O)COc1cccc2cccnc12,-1,-1%,?,7%,-7
COc1ccc(CCNC(=S)NC(=O)c2c(-c3ccccc3Cl)noc2C)cc1OC,7,?,8.9µM*,12%,7
NC(=O)NNc1ncc(C(F)(F)F)cc1Cl,-2,-12%,7%,-1%,4
Cc1ccc[n+](CC(=O)N2CCCCC2)c1C,5,-4%,-11%,1%,15
CCOc1ccccc1NC(=S)NNS(=O)(=O)c1c(C)cc(C)cc1C,1,14µM*,10µM*,1%,7
COc1ccc(C2CC(c3ccccc3)=NN2c2ccc(/C=N/NC(=O)c3ccncc3)cc2)cc1 (stereo unspecified),6,7.1µM*,3.2µM*,-4%,7
Cc1ccnc(NC(=O)CNC(=O)C23CC4CC(CC(C4)C2)C3)c1,7,·,·,-4%,19
COc1ccc(-c2cnc(-c3cccnc3)o2)cc1,·,-4%,?,·,·
Cc1cc(NC(=S)N(CCCN2CCOCC2)Cc2ccco2)ccc1Cl,?,?,?,-9%,-27
CCOC(=O)CNC(=O)CSc1nnc(SCC(=O)NCC(=O)OCC)s1,-3,3%,-16%,·,9
O=C(CCS(=O)(=O)c1ccccc1)Nc1ccc(-c2nc3ccccc3s2)cc1,0,5.6µM*,?,-13%,3
CN(C)NC(=S)Nc1cccc(Cl)c1,·,7.1µM*,2.2µM*,-3%,·
COc1ccc(C(=O)c2no[n+]([O-])c2C(=O)c2ccc(OC)cc2)cc1,-3,?,?,-16%,0
O=C(NCc1cccnc1)c1ccc(-c2cc(Cl)ccc2Cl)o1,?,2%,?,5%,-11
O=[N+]([O-])c1ccc(/C=N/NC2=NS(=O)(=O)c3ccccc32)cc1,-4,9%,-11%,7%,-6
